Reference: the supplement of paper PMC10849652
Targets with a hit are over-represented here; the source holds about 7,900 in all. About 0.6% of all pairs of compound and target were hits.

Legend:
Assay in all cases: log2 fold change, soluble protein after heating vs DMSO (PISA); higher = thermal stabilisation; K562 cells, 10 uM, 30 min; active = over 0.2 and 3.5 SD of the protein, either way, in both replicates (recomputed)
[1] = compound: C1=CC=C(C=C1)[C@H](COC2=CC3=C(C=C2)NC(=O)N3)NC(=O)C4=CC=CN(C4=O)CC5=CC(=C(C=C5)F)F
Procedure, shortened: (§1)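 Aliquots of K562 cells (2×10^6 cells/mL) treated with 10 μM compound for 30 min were heated for 3 min over 48°C-58°C. After pooling and extraction in PBS with 0.5% NP-40 at 4°C, soluble protein from a 21,000xg, 90 min spin was quantified by TMTpro 16plex LC-MS/MS with channel sums equalised. Thermal stability is expressed against control samples, from duplicates, as a log2 fold change.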

[2] = compound: CC1=C(SC2=C1C(=N[C@H](C3=NN=C(N32)C)CC(=O)N)C4=CC=C(C=C4)Cl)C
Procedure, shortened: as §1

[3] = compound: CC1=C2C(=CC=C1)N=C(N(C2=O)C3=CC=CC=C3C)CN4C=NC5=C(N=CN=C54)N
Procedure, shortened: as §1

[4] = compound: Cc1sc2c(c1C)C(c1ccc(Cl)cc1)=N[C@@H](CC(=O)OC(C)(C)C)c1nnc(C)n1-2
Procedure, shortened: as §1

[5] = compound: c1ccc([C@@H]2C[C@H]2NC2CCNCC2)cc1
Procedure, shortened: as §1

Measured: log2 fold change

CRKL (UniProt P46109)
Sequence of UniProt P46109 (P46109 whole entry, looked up): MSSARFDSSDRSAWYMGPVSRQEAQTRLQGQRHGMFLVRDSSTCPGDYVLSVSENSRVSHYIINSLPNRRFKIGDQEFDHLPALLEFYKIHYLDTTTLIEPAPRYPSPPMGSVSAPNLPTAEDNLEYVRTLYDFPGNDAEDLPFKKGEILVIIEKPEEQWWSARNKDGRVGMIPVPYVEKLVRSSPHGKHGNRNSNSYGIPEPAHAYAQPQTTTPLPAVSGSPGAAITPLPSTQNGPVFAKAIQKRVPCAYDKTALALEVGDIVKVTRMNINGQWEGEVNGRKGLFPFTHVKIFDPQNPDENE
inactive: [1] 0.01 | [2] 0.041 | [3] 0.032 | [4] 0.016 | [5] -0.002

CS (UniProt O75390)
inactive: [1] -0.043 | [2] 0.089 | [3] 0.053 | [4] -0.015 | [5] -0.016

CHP1 (UniProt Q99653)
Sequence of UniProt Q99653 (Q99653 whole entry, looked up): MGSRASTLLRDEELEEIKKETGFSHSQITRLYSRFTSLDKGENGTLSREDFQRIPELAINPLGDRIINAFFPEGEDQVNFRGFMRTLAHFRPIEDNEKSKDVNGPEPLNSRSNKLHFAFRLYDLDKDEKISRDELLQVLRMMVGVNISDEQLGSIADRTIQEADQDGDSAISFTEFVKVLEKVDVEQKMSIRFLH
inactive: [1] 0.022 | [2] 0.016 | [3] -0.058 | [4] -0.057 | [5] -0.015

CSNK1D (UniProt P48730)
inactive: [1] -0.08 | [2] -0.067 | [3] -0.192 | [4] -0.011 | [5] -0.015

COMMD2 (UniProt Q86X83)
Sequence of UniProt Q86X83 (Q86X83 whole entry, looked up): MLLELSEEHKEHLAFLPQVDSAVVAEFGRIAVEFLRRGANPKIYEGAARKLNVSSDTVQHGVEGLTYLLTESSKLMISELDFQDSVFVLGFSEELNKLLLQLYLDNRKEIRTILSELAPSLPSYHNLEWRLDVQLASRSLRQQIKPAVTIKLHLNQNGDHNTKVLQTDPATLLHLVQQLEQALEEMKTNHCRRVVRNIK
inactive: [1] -0.029 | [2] 0.053 | [3] 0 | [4] -0.199 | [5] 0.04

CDK13 (UniProt Q14004)
Sequence of UniProt Q14004 (Q14004 whole entry, looked up): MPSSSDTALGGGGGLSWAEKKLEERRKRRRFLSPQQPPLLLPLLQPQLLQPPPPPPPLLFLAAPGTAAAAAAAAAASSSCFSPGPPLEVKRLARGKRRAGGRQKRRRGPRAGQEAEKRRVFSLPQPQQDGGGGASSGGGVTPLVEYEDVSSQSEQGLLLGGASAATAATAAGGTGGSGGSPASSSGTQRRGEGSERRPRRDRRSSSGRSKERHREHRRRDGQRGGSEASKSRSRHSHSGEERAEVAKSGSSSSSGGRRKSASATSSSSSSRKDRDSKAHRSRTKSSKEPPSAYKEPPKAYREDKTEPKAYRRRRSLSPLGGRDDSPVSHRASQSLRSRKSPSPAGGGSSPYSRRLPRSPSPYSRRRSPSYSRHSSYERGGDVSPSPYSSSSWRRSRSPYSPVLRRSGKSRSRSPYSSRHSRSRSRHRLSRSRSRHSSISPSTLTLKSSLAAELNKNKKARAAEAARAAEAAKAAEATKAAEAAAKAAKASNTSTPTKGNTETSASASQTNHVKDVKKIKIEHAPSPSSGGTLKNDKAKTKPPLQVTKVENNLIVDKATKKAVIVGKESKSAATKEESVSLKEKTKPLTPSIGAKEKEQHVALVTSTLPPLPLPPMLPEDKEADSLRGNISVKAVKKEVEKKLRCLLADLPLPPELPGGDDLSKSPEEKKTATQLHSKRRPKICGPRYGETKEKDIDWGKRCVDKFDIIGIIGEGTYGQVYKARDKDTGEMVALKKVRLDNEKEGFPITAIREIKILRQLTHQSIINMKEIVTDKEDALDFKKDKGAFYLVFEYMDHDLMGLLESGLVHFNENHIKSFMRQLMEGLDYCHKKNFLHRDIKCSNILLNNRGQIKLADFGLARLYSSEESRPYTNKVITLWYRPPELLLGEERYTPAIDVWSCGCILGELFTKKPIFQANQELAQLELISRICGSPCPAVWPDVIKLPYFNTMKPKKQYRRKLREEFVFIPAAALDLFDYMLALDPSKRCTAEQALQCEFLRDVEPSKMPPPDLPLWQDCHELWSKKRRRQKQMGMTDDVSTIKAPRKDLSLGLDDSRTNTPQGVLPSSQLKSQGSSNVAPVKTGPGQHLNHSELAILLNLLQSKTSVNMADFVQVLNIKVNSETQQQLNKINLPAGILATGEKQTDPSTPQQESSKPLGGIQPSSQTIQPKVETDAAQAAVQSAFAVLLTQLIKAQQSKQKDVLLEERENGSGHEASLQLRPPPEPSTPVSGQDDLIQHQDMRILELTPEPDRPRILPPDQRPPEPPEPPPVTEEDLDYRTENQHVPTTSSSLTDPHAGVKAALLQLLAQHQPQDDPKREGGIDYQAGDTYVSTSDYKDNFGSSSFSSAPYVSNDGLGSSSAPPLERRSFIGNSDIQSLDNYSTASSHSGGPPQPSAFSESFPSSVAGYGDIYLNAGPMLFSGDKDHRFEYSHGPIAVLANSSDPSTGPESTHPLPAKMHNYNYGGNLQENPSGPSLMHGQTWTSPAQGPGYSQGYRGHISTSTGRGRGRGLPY
inactive: [1] 0.031 | [2] 0.019 | [3] -0.017 | [4] 0.161 | [5] -0.004

CDK9 isoform 2 (UniProt P50750)
inactive: [1] -0.007 | [2] -0.03 | [3] 0 | [4] 0.089 | [5] 0

CRTC3 (UniProt Q6UUV7)
inactive: [1] -0.083 | [2] 0.044 | [3] -0.065 | [4] 0.004 | [5] 0.034

CAMKK2 (UniProt Q96RR4)
inactive: [1] -0.047 | [2] 0.388 | [3] 0.023 | [4] 0.019 | [5] 0.149

CRMP1 isoform 2 (UniProt Q14194)
inactive: [1] -0.014 | [2] 0.074 | [3] -0.066 | [4] 0.002 | [5] -0.006

CETN2 (UniProt P41208)
Sequence of UniProt P41208 (P41208 whole entry, looked up): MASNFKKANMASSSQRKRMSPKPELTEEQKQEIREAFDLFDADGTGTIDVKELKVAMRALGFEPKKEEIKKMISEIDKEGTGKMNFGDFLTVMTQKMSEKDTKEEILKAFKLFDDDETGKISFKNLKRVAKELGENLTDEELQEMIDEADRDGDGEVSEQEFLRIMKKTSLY
inactive: [1] 0.027 | [2] 0.046 | [3] -0.012 | [4] 0.06 | [5] 0.08

CPSF3 (UniProt Q9UKF6)
inactive: [1] -0.016 | [2] 0.024 | [3] 0.036 | [4] -0.026 | [5] 0.009

CCNDBP1 (UniProt O95273)
inactive: [1] 0.023 | [2] -0.118 | [3] 0.182 | [4] 0.007 | [5] 0.047

CA8 (UniProt P35219)
inactive: [1] 0.006 | [2] 0.059 | [3] 0.052 | [4] 0.025 | [5] -0.045

CCAR1 (UniProt Q8IX12)
inactive: [1] -0.129 | [2] 0.061 | [3] 0.043 | [4] 0.044 | [5] -0.043

CENPE (UniProt Q02224)
inactive: [1] -0.005 | [2] -0.139 | [3] 0.049 | [4] -0.001 | [5] -0.362

CALCOCO2 isoform 4 (UniProt Q13137)
inactive: [1] -0.036 | [2] -0.002 | [3] -0.04 | [4] 0.049 | [5] 0.026

COX5A (UniProt P20674)
inactive: [1] 0.016 | [2] 0.059 | [3] 0.037 | [4] -0.075 | [5] -0.043

C9orf64 (UniProt Q5T6V5)
inactive: [1] -0.15 | [2] 0.054 | [3] 0.097 | [4] 0.052 | [5] -0.066

CDC42EP1 (UniProt Q00587)
inactive: [1] -0.067 | [2] 0.107 | [3] 0.041 | [4] 0.043 | [5] -0.029

CPSF1 (UniProt Q10570)
inactive: [1] -0.012 | [2] -0.049 | [3] -0.017 | [4] 0.132 | [5] 0.006

CLPP (UniProt Q16740)
inactive: [1] 0.037 | [2] 0.153 | [3] 0.093 | [4] -0.124 | [5] 0.008

CCM2 isoform 2 (UniProt Q9BSQ5)
inactive: [1] 0.013 | [2] 0.144 | [3] 0.046 | [4] -0.161 | [5] -0.046

CEPT1 (UniProt Q9Y6K0)
inactive: [1] -0.064 | [2] 0.105 | [3] 0.074 | [4] -0.121 | [5] -0.054

C16orf58 (UniProt Q96GQ5)
Sequence of UniProt Q96GQ5 (Q96GQ5 whole entry, looked up): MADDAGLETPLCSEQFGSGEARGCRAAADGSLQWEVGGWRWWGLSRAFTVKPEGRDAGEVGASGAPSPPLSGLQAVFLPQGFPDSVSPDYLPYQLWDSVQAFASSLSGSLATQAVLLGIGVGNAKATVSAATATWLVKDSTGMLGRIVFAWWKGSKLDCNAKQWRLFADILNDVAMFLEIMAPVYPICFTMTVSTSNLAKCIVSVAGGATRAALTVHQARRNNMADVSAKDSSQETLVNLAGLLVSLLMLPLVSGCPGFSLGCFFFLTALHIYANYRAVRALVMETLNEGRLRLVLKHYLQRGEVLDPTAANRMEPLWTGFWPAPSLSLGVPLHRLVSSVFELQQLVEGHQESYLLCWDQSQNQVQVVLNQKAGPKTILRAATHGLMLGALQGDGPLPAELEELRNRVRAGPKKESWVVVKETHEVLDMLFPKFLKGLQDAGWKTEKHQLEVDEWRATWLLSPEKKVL
inactive: [1] 0.023 | [2] 0.025 | [3] 0.088 | [4] -0.042 | [5] 0.013

C4A (UniProt P0C0L4)
inactive: [1] -0.158 | [2] -0.067 | [3] 0.127 | [4] -0.101 | [5] -0.01

CA1 (UniProt P00915)
inactive: [1] -0.007 | [2] 0.039 | [3] 0.019 | [4] 0.007 | [5] 0.018

CPSF6 isoform 2 (UniProt Q16630)
inactive: [1] 0.036 | [2] -0.038 | [3] 0.048 | [4] 0.02 | [5] -0.016

CSNK2A1 (UniProt P68400)
inactive: [1] 0.018 | [2] 0.033 | [3] 0.018 | [4] -0.008 | [5] 0.02

CDAN1 (UniProt Q8IWY9)
inactive: [1] -0.035 | [2] -0.049 | [3] 0.051 | [4] 0.091 | [5] 0.022

CLINT1 isoform 3 (UniProt Q14677)
inactive: [1] 0.053 | [2] -0.039 | [3] -0.01 | [4] 0.046 | [5] 0.044

CNOT2 (UniProt Q9NZN8)
inactive: [1] 0.024 | [2] -0.014 | [3] 0.056 | [4] 0.031 | [5] -0.002

CMTM3 (UniProt Q96MX0)
inactive: [1] -0.179 | [2] -0.001 | [3] -0.056 | [4] 0.044 | [5] 0.081

CDK6 (UniProt Q00534)
Sequence of UniProt Q00534 (Q00534 whole entry, looked up): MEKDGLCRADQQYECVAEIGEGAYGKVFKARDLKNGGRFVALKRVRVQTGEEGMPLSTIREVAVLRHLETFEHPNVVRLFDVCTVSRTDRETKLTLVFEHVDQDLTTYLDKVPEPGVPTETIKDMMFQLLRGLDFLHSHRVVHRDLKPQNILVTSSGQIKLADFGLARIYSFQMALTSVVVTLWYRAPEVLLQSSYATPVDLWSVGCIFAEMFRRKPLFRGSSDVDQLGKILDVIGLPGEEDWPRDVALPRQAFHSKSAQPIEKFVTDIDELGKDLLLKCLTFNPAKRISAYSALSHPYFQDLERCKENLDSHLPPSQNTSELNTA
inactive: [1] -0.005 | [2] -0.002 | [3] 0.005 | [4] -0.036 | [5] -0.055

CHAMP1 (UniProt Q96JM3)
inactive: [1] -0.073 | [2] 0.044 | [3] 0.022 | [4] -0.051 | [5] -0.006

CBR1 (UniProt P16152)
Sequence of UniProt P16152 (P16152 whole entry, looked up): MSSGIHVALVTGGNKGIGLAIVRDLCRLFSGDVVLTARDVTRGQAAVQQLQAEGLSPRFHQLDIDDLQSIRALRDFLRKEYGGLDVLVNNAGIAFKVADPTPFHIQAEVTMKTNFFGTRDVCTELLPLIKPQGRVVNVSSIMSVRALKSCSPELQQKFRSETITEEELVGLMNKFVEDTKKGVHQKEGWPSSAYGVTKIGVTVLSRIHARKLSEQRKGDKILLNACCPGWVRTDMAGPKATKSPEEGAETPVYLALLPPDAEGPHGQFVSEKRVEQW
inactive: [1] -0.009 | [2] 0.015 | [3] 0.01 | [4] -0.028 | [5] -0.037

CES2 isoform 4 (UniProt O00748)
inactive: [1] 0.041 | [2] -0.069 | [3] 0.061 | [4] 0.118 | [5] -0.141

CCND3 (UniProt P30281)
inactive: [1] -0.105 | [2] -0.015 | [3] 0.121 | [4] 0.033 | [5] 0.053

CASP10 isoform 4 (UniProt Q92851)
Sequence of UniProt Q92851 (Q92851 whole entry, looked up): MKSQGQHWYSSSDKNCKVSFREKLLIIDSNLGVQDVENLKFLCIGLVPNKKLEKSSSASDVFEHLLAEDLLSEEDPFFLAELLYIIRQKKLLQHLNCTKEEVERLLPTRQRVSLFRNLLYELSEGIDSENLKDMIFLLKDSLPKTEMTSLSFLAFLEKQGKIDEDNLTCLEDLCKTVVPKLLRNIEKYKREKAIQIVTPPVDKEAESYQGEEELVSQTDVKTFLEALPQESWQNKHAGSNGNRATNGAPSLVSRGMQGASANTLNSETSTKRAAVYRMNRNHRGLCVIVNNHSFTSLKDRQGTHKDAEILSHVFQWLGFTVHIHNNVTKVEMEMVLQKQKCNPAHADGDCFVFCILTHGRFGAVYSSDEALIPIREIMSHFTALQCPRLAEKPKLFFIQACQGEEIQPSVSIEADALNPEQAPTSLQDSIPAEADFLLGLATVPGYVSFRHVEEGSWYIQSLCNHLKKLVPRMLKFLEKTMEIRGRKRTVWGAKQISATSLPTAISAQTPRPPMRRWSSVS
inactive: [1] 0.064 | [2] 0.189 | [3] 0.114 | [4] 0.002 | [5] -0.145

CERS2 (UniProt Q96G23)
inactive: [1] -0.033 | [2] 0.035 | [3] -0.012 | [4] -0.036 | [5] 0.048

COQ7 (UniProt Q99807)
inactive: [1] -0.038 | [2] 0.016 | [3] 0.029 | [4] 0.014 | [5] 0.048

CNOT7 (UniProt Q9UIV1)
inactive: [1] -0.024 | [2] -0.053 | [3] 0.068 | [4] -0.032 | [5] 0.002

C9orf72 (UniProt Q96LT7)
inactive: [1] 0.02 | [2] 0.009 | [3] 0.085 | [4] -0.115 | [5] 0.002

CHCHD2 (UniProt Q9Y6H1)
inactive: [1] -0.016 | [2] 0.082 | [3] -0.007 | [4] -0.065 | [5] -0.011

CDKN2AIP (UniProt Q9NXV6)
inactive: [1] -0.036 | [2] -0.044 | [3] -0.008 | [4] 0.021 | [5] -0.014

CKB (UniProt P12277)
inactive: [1] -0.1 | [2] 0.01 | [3] 0.038 | [4] -0.022 | [5] -0.118

CALB1 (UniProt P05937)
inactive: [1] 0.001 | [2] 0.009 | [3] -0.045 | [4] -0.068 | [5] 0.026

COCH (UniProt O43405)
inactive: [1] 0.006 | [2] 0.061 | [3] -0.193 | [4] 0.144 | [5] 0.006

CDK12 (UniProt Q9NYV4)
inactive: [1] 0.102 | [2] -0.425 | [3] -0.103 | [4] 0.112 | [5] 0.008

COPS8 (UniProt Q99627)
Sequence of UniProt Q99627 (Q99627 whole entry, looked up): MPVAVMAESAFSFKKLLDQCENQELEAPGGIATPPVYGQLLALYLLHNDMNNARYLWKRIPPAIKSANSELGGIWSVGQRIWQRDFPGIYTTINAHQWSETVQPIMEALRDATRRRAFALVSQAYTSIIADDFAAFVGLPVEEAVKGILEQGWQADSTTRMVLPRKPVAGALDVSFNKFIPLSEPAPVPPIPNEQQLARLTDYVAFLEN
inactive: [1] 0.002 | [2] 0.086 | [3] 0.039 | [4] -0.123 | [5] -0.014

CCNT1 (UniProt O60563)
inactive: [1] 0.108 | [2] -0.022 | [3] -0.036 | [4] 0.085 | [5] 0.072

CPT2 (UniProt P23786)
Sequence of UniProt P23786 (P23786 whole entry, looked up): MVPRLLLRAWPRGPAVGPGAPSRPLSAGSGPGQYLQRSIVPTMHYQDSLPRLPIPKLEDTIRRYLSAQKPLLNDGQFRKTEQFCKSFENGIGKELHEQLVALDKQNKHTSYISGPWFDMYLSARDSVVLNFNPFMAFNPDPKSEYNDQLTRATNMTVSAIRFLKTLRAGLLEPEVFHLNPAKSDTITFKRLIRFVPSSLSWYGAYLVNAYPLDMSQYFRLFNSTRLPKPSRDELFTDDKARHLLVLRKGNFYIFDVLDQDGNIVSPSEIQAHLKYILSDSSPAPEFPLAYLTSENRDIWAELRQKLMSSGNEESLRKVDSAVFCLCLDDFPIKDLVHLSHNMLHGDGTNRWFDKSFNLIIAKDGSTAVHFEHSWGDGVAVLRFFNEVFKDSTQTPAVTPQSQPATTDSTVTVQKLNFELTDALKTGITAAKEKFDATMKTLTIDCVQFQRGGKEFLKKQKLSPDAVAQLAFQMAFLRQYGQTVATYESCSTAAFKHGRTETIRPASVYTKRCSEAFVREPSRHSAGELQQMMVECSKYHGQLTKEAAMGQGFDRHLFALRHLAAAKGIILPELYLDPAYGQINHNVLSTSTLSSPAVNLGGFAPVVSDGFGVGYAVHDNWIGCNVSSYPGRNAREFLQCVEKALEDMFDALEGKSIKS
inactive: [1] -0.402 | [2] 0.19 | [3] 0.155 | [4] -0.017 | [5] -0.026

CDK16 isoform 2 (UniProt Q00536)
inactive: [1] -0.009 | [2] 0.026 | [3] 0.043 | [4] -0.014 | [5] -0.074
